# Shown are actives, neighbours in structure and some others; about 4.6% of the full set was active somewhere.
# D1 potentiator – potentiators of human D1 dopamine receptor | HEK293 TREx D1 cells, calcium flux, dopamine EC20 potentiation | potentiation, % at 10 µM | P21728 | 0.036% of 360,000 active | AID 504651; in the data active means potentiation above about 30%; further: 0% is about no effect
# TRHR PAM – allosteric enhancers of human TRH receptor. P34981. TRHR cells, fluo-8 calcium fluorescence, EC20 TRH enhancement. enhancement, % at 2 µM. 0.66% of 360,000 active; in the data active means enhancement above about 30%; further: 0% is about no effect
# Target sequence (P34981 whole entry, looked up): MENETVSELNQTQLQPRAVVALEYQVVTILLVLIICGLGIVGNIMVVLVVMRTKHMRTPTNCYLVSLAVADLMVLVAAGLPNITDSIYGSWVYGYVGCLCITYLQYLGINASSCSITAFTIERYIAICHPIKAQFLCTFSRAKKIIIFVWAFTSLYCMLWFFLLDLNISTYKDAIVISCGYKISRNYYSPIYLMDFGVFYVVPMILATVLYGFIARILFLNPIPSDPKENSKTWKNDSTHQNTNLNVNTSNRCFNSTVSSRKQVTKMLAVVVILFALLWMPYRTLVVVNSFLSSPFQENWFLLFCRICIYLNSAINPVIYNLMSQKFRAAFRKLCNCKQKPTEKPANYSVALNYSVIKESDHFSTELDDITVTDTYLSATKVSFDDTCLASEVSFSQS
#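 TRHR-expressing cells loaded with fluo-8 calcium dye were read kinetically (ex 480/em 530) during compound addition, then stimulated with an EC20 of TRH (10 nM final). Enhancement of the Gq-mediated intracellular calcium response was scored.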
# TRHR agonist – agonists of human TRH receptor | P34981 | TRHR cells, calcium flux fluo-8, FDSS agonist mode | activation, % at 2 µM | 0.18% of 360,000 active | AID 493084; further: 0% is about no effect
#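 Read-out: compound-evoked intracellular calcium rise in TRHR cells, fluo-8 dye, kinetic FDSS fluorescence at 1 s/cycle following a 10-cycle baseline. Cells cultured overnight before dye loading (30 min–1.5 h, RT).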
# D1 ag – agonists of human D1 dopamine receptor; P21728; HEK293 T-REx D1 cells, calcium flux, agonist mode; activation, % at 2 µM; 1% of 360,000 active; AID 504660; further: 0% is about no effect
#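 Tetracycline-induced HEK293 TREx D1 cells, force-coupled to calcium signalling, were dye-loaded with a no-wash calcium kit. Compound was pin-added after a 10 s baseline. Fluorescence was read kinetically at 1 cycle/s for 180 s, with calcium rises flagged as agonism.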
# D1 antagonist – antagonists of human D1 dopamine receptor. HEK293 TREx D1 cells, calcium flux, dopamine EC80; stronger effect = lower value. 3.2% of 360,000 active. AID 504652. activity change, negative = inhibition, % at 10 µM. P21728; in the data active means activity change below about -30%; further: on the % scale 0 is the no-effect control and ±100 the full control effect
#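 Tetracycline-induced HEK293 T-REx cells with force-coupled D1 receptor were loaded with a no-wash calcium dye. Compound was added after a 10 s baseline and read kinetically for 180 s; EC80 dopamine was then added and calcium flux followed another 180 s.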
# * = called active by the depositor. Unless noted, no stated cut-off is given here; in the data, active means activation above about 30%; inactive means the rest.
SMILES,D1 potentiator,TRHR PAM,TRHR agonist,D1 ag,D1 antagonist
CCCCNC(=S)Nc1ccc([N+](=O)[O-])cc1,-6,-9,1,19,-33*
CC(C)C(=O)NCCSc1c[nH]c2ccccc12,-10,11,0,0,-87*
O=[N+]([O-])c1cc(S(=O)(=O)Nc2cccc(C(F)(F)F)c2)ccc1-n1nnc2ccccc21,-7,-4,0,15,-15
COc1cccc2c1Oc1ncccc1N(C(=O)CCC(=O)NCc1ccc(OC(C)C)cc1)C2,2,-12,-1,-1,6
O=C(CSc1ncnc2sccc12)Nc1ccccc1F,-2,-9,-1,2,-5
CCOC(=O)c1ccc(CN(Cc2ccc(F)cc2)S(=O)(=O)c2cc(C(=O)Nc3cccc(C(F)(F)F)c3)ccc2F)cc1,0,0,3,11,4
Cc1nn(C)c2c1c(C(F)(F)F)cc(=O)n2CC(=O)NCc1ccccc1Cl,-6,9,0,-1,22
COc1ccc(S(=O)(=O)N2CCCOC2CNC(=O)C(=O)NCc2ccco2)cc1C (stereo unspecified),4,3,-1,1,-12
CCN1CCN(C2=CC3=CC(=C(C#N)C#N)CCC3CC2)CC1 (stereo unspecified),18,-22,235*,590*,-20
CCOc1ccc(CCN2C(=O)C(=O)N([C@H](CCCN(C)Cc3ccccc3)CNCc3ccccc3)C[C@@H]2C(C)C)cc1,-7,14,-1,41*,-2
O=C(COC(=O)CC1Sc2ccccc2NC1=O)NCc1ccccc1 (stereo unspecified),-4,7,0,37*,2
CN(C(=O)CSc1nc2ccc(NC(=O)c3ccc(F)cc3)cc2s1)c1ccccc1,-2,0,-1,1,7
COc1ccc(-n2ccnc2SCC(=O)Nc2ccccc2)cc1,-3,5,0,3,-4
O=C(/C=C/c1ccccc1)Nc1nc(-c2cccs2)ns1,0,19,0,3,2
CCN(CC)c1nc2ccccc2c(N)c1-c1ccccc1,-14,13,-1,22,-33*
CC1CCC(=NNc2ccc(C(F)(F)F)cc2[N+](=O)[O-])CC1 (stereo unspecified),1,-1,0,4,7
O=C(OCCN1C(=O)c2ccccc2C1=O)c1cc(S(=O)(=O)N2CCOCC2)ccc1Cl,-2,-2,0,1,-21
S=c1sc2ccccc2n1CCc1ccncc1,-8,-3,-1,6,-39*
CCOC(=O)c1c(S(=O)(=O)N2CCCC(C(=O)NCc3ccccc3OC)C2)c(C)n(C)c1C (stereo unspecified),-2,3,-1,1,5
CN(C)CC(CCC(CN(C)C)C(O)(c1ccccc1)c1ccccc1)C(O)(c1ccccc1)c1ccccc1 (stereo unspecified),-7,-15,5,27,-41*
COc1cccc(CC2(CO)CCCN(C/C=C/c3ccccc3OC)C2)c1 (stereo unspecified),-4,10,-1,33*,19
COc1ccc(C2Nc3ccccc3-n3c(-c4ccccc4)c4c(=O)n(C)c(=O)n(C)c4c32)cc1 (stereo unspecified),-3,0,-1,16,-10
CC(C)c1nc(NCC2CCCO2)c(C#N)c2c1COC(C)(C)C2 (stereo unspecified),-9,2,1,2,7
COC(=O)c1ccc(Cn2c(SCc3cccc(C)c3)nc3ccncc32)cc1,2,-2,0,52*,-32*
Cc1ccc2c(c1)N(C(=O)CCC(=O)N1CCOCC1)CCO2,-10,-2,0,3,-31*
SMILES,D1 potentiator,TRHR PAM,TRHR agonist,D1 ag,D1 antagonist
Cc1cccc(Nc2ncnc3onc(-c4ccc(F)cc4)c23)c1C,-2,-7,-2,2,4
Cc1cc(F)ccc1S(=O)(=O)N1CCCOC1CNC(=O)C(=O)NCCc1ccccc1 (stereo unspecified),-5,-6,0,3,-34*
COc1ccc(N2CCN(C(=S)Nc3cccc(C)c3)CC2)cc1,-2,-1,-1,1,-41*
Cc1cccc(/C=C2\Sc3ccc(C(=O)N4CCCCC4)cc3N(C)C2=O)c1,0,3,0,3,-38*
N#C/C(=C\c1ccc(N2CCOCC2)o1)c1nc2ccccc2[nH]1,-2,3,0,64*,-20
COc1ccc(CCNC(=O)Cc2c(Cl)cccc2Cl)cc1,2,11,-2,2,-36*
OC(c1cc(-c2ccc(Cl)cc2)nc2ccccc12)C1CCCCN1 (stereo unspecified),-2,10,2,7,-23
CCC(Sc1nc2n[nH]c(C)c2c(=N)n1-c1cccc(Cl)c1C)C(=O)N(CC)CC (stereo unspecified),5,-3,0,1,-41*
O=C(NCc1ccc(F)cc1Cl)C1CCN(S(=O)(=O)N2CCCCC2)CC1,-10,3,0,50*,-18
Cc1ccc(Cl)cc1NC(=O)C(=O)NCC(c1cccnc1)N1CCc2ccccc21 (stereo unspecified),-3,-2,-1,2,48
COc1cc(NC(=O)CCc2c(C)nc3c(-c4ccc(F)cc4)c(C)nn3c2C)cc(OC)c1OC,-8,4,0,0,-41*
CSc1ccccc1C(=O)NC1CCSc2ccccc21 (stereo unspecified),-4,-12,-2,-1,-41*
O=C(CSc1nc2c(c(=O)[nH]1)CCCC2)Nc1ccccc1C(F)(F)F,-1,-3,1,-1,6
O=C(Nc1cccc(Cl)c1)Nc1cccc(Cl)c1,-22,-2,2,19,-49*
COc1cc(/C=C2\SC(=S)N(CC(=O)NC(C)(C)C)C2=O)cc(OC)c1OC,-10,-3,2,11,-61*
CC1=C(c2ccc(C)cc2)S(=O)(=O)N(Cc2ccc(C(=O)NCc3cccc(C)c3)cc2)C1=O,-6,-1,1,24,-20
Cc1ccc(S(=O)(=O)N2CCC3(CC2)OCCO3)cc1,-3,4,1,20,-32*
O=C(CC1N=C2c3ccccc3N=C(SCc3ccccc3Cl)N2C1=O)NC1CCCCC1 (stereo unspecified),-1,0,-1,0,4
Cc1ccc(NC2=CC(=O)C(=O)c3ccccc32)cc1,1,1,0,-1,1
COP(=O)(OC)c1nc(-c2ccc([N+](=O)[O-])cc2)oc1N1CCCCC1,-6,1,12,49*,-3
Cc1cccc(N2CCN(C(=O)Cc3c(C(=O)O)c(C)cn3C)CC2C)c1 (stereo unspecified),-2,-3,0,0,-2
Cc1ccc(NC(=O)CN2C(=O)COc3ccc(S(=O)(=O)N4CCCCCC4)cc32)cc1Cl,-1,6,0,6,-16
CCC(C)N(C(=O)COc1ccc(-c2nnco2)cc1)C1CCS(=O)(=O)C1 (stereo unspecified),-13,4,0,3,-54*
Cc1cc(C)cc(NC(=O)c2ccc3c(c2)nnn3C2CCCC2)c1,-1,2,0,7,-4
COC(=O)c1c(-c2cccs2)csc1NC(=O)c1cc(OC)c(OC)c(OC)c1,0,-4,1,0,-66*

# Screens (PubChem)
